Molecules are shown by their SMILES. For some of these results: Entries with a potency or affinity are not part of this list.

This passage reports Percent Effect results from ChEMBL document CHEMBL3988442, “University of Dundee, Small-Polar-MMV Screening Library” (2021).

What all share (parameters): scale not given: direction of the effect not stated beside the values
The target of test [1] is Protein translocase subunit SecA (Escherichia coli (strain K12)) (UniProt P10408). Description: Assay to Identify E. coli SecA ATPase Inhibitors. The test is classed as functional. The following applies: 30 µM.
The target of test [2] is T1, Ubiquitin-activating enzyme e1, putative (Leishmania donovani (strain BPK282A1)) (UniProt E9BSI1).
T1 sequence (whole entry): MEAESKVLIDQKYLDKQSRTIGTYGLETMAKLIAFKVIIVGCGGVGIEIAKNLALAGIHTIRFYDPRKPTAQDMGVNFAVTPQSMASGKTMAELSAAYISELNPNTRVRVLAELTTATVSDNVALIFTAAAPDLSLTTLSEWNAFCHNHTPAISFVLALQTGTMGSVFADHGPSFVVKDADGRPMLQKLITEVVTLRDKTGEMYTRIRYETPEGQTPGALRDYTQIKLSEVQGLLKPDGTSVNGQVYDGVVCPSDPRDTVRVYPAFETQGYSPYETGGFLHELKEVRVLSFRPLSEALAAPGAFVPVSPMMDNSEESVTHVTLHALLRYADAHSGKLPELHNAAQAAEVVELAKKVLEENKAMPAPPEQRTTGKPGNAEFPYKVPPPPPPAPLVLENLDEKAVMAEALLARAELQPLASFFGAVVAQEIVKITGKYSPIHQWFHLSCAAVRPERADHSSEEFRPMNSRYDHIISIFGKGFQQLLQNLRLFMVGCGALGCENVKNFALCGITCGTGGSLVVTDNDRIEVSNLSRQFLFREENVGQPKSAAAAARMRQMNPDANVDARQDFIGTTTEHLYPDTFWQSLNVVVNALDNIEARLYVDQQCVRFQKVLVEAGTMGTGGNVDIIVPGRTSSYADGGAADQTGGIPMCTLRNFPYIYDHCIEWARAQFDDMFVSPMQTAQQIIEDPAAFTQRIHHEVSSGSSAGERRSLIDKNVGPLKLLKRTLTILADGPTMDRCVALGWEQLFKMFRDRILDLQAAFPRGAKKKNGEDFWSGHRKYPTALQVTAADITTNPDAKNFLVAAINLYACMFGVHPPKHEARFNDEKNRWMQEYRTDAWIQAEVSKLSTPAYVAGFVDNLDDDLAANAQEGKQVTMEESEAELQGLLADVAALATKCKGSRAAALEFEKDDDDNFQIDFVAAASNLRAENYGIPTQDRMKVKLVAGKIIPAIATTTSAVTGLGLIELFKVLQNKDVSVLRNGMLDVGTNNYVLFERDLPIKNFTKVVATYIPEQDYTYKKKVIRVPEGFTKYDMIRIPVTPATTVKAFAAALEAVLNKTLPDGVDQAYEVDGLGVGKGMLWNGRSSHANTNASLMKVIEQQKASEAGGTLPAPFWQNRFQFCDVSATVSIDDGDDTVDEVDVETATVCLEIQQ
Description: Leishmania donovani Ubiquitin Activating Enzyme (LdE1). In kind it is functional. As to conditions: 30 µM.

Test [3] addresses AMP-activated protein kinase, AMPK (Homo sapiens) (UniProt P54646+O43741+P54619+Q9UGJ0+Q9Y478+Q13131+Q9UGI9). Put plainly: AMP-dependent Kinase enzyme assay. An in vitro enzyme assay that detects ADP turnover that is directly proportional to AMPK activity. This uses naive AMPK that is activated during the assay with MK-8722. The following applies: 30 µM. In kind it is functional.

Test [4] concerns the target Sialic acid-binding Ig-like lectin 9 (Homo sapiens) (UniProt Q9Y336). Description: Hs-Siglec9 ALPHAscreen SOP 20170721. As to conditions: 10 µM. For orientation: In Alpha technology, singlet oxygen from a donor bead excites a nearby acceptor bead.
Test [5] deals with Trypanosoma cruzi. Put plainly: Trypanosoma cruzi phosphomannomutase and mannose-1-phosphate guanylyltransferase assay. In kind it is functional. The following applies: 10 µM.
Test [6] addresses T2, Arginase-2, mitochondrial (Homo sapiens) (UniProt P78540).
T2 sequence (whole entry): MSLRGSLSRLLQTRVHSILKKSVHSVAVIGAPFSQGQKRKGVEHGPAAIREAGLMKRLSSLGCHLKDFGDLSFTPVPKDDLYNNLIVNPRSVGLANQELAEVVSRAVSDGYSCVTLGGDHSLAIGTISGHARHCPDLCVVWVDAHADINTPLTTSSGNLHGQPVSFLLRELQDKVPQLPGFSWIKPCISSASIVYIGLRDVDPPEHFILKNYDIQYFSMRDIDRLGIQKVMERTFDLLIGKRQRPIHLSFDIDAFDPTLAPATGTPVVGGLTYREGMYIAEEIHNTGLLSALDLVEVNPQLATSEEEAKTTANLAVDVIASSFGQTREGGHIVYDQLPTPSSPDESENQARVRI
Description: in vitro enzyme assay to detect the production of urea directly proportional to the activity of Arginase II. Further: in the data most compounds retested in dose-response had high values. As to conditions: 33.3 µM. The test is classed as functional.

Test [7] concerns the target T3, Proteasome subunit beta (Trypanosoma cruzi) (UniProt O96673).
T3 sequence (whole entry): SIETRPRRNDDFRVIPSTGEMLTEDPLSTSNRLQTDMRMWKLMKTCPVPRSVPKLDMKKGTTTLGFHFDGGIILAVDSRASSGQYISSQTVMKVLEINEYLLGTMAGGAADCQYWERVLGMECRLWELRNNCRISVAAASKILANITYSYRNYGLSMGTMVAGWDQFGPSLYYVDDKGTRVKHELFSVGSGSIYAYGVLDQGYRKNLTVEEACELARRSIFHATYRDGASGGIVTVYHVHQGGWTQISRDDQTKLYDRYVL
Put plainly: Trypanosoma cruzi proteasome chymotrypsin-like activity (TcProtChymo) assay. Further: in the data most compounds retested in dose-response had high values. In kind it is functional. As to conditions: 9.37 µM.

The species entered for test [8] is Homo sapiens. Put plainly: To identify inhibition of the IFN signalling (Jak-Stat) pathway via expression of an eGFP reporter gene under the control of an IFN-stimulated response element (ISRE) containing MxA promoter. In kind it is functional. As to conditions: 30 µM. (In general: Reporter assays use an easily measured gene product as a stand-in for the process of interest.)

Test [9] addresses T4, Tyrosyl-tRNA synthetase, putative (Trypanosoma cruzi (strain CL Brener)) (UniProt Q4DSP6).
T4 sequence (whole entry): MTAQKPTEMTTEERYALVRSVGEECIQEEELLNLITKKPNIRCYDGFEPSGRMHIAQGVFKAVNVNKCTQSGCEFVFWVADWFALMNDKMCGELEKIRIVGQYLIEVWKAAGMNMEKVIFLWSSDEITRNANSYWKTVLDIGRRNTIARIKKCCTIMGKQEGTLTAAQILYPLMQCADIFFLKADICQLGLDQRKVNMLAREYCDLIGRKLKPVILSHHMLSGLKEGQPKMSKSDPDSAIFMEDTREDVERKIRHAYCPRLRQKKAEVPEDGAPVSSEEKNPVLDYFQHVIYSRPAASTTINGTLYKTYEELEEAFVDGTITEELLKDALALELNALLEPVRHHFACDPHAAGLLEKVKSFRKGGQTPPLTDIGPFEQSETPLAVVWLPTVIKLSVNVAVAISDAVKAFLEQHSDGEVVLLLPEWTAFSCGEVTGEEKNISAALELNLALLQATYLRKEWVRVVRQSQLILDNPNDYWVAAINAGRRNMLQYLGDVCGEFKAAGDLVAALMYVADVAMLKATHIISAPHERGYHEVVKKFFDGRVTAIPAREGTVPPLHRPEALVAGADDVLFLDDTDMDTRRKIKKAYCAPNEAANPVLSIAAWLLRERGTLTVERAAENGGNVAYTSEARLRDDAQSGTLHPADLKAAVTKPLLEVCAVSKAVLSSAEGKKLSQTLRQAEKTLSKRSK
Description: Trypanosoma cruzi tyrosyl tRNA synthetase (TcYRS) _High Tyrosine SOP. Further: in the data most compounds retested in dose-response had high values. The test is classed as functional. As to conditions: 30 µM.

The target of test [10] is T4, Tyrosyl-tRNA synthetase, putative (Trypanosoma cruzi (strain CL Brener)). Description: Trypanosoma cruzi tyrosyl tRNA synthetase (TcYRS) SOP. The test is classed as functional. The following applies: 30 µM.
The target of test [11] is Chromo domain-containing protein 1 (Saccharomyces cerevisiae (strain ATCC 204508 / S288c) (Baker's yeast)) (UniProt P32657). Description: ScCHD-1 Enzyme Inhibition Assay. Further: in the data most compounds retested in dose-response had high values. The test is classed as functional. The following applies: 30 µM.
Chromo domain-containing protein 1 (Saccharomyces cerevisiae (strain ATCC 204508 / S288c) (Baker's yeast)), sequence (P32657 whole entry, the tested form may be a part): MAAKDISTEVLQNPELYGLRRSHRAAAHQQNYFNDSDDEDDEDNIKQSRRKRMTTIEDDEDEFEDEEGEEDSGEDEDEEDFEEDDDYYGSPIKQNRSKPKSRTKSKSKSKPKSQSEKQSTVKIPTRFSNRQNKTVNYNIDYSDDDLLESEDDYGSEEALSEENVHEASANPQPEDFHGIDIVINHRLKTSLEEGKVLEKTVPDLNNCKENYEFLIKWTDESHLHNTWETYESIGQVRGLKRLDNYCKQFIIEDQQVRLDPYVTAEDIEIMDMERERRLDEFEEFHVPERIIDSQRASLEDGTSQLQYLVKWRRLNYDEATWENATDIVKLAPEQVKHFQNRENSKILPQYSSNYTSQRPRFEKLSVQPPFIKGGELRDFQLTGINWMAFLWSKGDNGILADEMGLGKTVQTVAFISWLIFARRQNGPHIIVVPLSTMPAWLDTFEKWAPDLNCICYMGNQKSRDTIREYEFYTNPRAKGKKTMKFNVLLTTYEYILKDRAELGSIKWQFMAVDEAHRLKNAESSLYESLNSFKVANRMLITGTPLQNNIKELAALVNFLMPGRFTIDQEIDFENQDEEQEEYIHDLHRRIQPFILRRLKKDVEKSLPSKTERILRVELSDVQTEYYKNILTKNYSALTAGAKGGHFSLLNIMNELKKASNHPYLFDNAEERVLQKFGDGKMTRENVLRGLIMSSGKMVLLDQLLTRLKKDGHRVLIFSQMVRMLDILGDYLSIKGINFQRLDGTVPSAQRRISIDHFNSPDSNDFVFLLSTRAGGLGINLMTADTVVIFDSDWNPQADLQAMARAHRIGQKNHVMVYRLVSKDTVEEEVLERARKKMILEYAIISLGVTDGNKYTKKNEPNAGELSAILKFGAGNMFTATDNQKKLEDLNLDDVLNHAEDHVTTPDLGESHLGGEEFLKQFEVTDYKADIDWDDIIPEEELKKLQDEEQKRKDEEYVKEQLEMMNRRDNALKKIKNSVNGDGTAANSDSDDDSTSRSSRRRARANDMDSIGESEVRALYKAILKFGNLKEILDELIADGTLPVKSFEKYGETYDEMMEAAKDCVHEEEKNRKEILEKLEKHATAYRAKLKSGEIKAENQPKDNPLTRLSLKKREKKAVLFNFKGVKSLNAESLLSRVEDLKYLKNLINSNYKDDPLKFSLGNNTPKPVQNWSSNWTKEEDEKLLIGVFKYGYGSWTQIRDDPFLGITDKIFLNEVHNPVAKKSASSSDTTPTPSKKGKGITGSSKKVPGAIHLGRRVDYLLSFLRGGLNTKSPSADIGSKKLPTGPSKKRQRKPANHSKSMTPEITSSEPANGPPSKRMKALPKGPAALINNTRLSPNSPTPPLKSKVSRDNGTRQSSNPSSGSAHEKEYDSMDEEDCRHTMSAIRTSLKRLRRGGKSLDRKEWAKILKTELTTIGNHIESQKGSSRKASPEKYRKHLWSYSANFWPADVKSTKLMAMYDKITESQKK

Protein translocase subunit SecA (Escherichia coli (strain K12)), sequence (P10408 whole entry): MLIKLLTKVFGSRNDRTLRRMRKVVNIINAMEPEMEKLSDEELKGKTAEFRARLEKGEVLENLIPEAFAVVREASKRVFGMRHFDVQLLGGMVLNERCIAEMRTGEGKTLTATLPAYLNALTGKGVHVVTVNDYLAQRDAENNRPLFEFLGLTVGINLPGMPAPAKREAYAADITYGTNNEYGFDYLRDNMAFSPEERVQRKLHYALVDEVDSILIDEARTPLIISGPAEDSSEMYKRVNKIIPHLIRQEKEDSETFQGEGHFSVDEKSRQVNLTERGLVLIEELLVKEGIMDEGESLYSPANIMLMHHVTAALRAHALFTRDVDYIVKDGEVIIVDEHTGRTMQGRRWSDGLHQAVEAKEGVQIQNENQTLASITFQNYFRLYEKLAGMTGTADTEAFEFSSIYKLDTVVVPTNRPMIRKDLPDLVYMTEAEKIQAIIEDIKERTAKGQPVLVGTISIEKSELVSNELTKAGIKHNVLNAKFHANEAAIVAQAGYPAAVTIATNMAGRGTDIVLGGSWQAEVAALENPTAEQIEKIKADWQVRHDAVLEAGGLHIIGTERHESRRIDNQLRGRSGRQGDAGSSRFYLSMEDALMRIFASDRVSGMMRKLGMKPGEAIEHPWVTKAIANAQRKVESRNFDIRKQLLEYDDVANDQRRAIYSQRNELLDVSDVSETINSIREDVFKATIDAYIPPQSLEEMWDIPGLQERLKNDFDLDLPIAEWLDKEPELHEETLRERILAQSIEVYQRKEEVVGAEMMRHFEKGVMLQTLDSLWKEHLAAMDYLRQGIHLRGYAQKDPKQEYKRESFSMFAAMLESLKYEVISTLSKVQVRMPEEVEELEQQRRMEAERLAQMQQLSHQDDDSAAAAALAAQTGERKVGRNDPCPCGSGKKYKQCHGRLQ
Sialic acid-binding Ig-like lectin 9 (Homo sapiens), sequence (Q9Y336 whole entry): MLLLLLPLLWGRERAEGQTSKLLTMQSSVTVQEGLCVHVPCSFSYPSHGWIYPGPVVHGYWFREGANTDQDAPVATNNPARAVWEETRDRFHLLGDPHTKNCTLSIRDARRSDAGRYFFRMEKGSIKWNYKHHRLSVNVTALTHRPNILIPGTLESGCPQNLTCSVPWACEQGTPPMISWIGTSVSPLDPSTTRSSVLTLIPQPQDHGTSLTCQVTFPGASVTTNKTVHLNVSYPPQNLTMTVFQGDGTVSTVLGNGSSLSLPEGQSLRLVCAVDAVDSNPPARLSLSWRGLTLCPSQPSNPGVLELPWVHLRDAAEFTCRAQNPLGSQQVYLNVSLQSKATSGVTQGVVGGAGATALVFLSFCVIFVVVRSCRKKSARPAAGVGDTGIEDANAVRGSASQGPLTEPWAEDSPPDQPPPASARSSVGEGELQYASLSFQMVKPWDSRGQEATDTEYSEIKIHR

Turning to `CCCOCCN1CCC2(CC1)CC(c1ccccc1)C(=O)N2C` (stereo not drawn), the Percent Effect in test [1] was 6.56%; in test [2], 5.33%; in test [3], -0.289%; in test [4], -1.03%; in [5], -9.45%; in [6], -4.69%. Besides, the Percent Effect in test [7] is 18.8%; in test [8], 48.6%; in test [9] it was -2.73%; in [10], 1.24%; in [11] it was -5.61%.
On to `Cc1cc(NC(=O)C(c2cccc(F)c2)N2CCOCC2)ccn1` (stereo not drawn), for which the Percent Effect in [1] was -4.97%; in test [2], 10.5%; in [3], 2.55%; in test [4], 5.76%; in [5], 1.66%; in [6] it was -9.47%. Moreover, the Percent Effect was 10.6% in test [7]; 3.19% in test [8]; 2.13% in test [9]; 7.79% in test [10]; -7.19% in [11].
In the case of `Cc1cc(NC(=O)c2nc(N3CCCC3)ncc2Cl)nc(C(C)C)n1`, the Percent Effect was -0.667% in test [1]; 5.41% in [2]; -5.04% in test [3]; -2.54% in [4]; -8.79% in [5]; 3.33% in [6]. Further, the Percent Effect in test [7] turned out to be 17.2%; in test [8] it was 2.69%; in [9], 9.9%; in test [10] it was 8.54%; in test [11], 0.666%.
Regarding `COCCCNC(=O)CN1CCCC1c1c(C)nn(C)c1Cl` (stereo not drawn), the Percent Effect in test [1] is -8%; in [2] it was 8.86%; in test [3], -7.07%; in test [4], -3.46%; in [5] it was 2.15%; in [6], 2.37%. The Percent Effect in [7] was 7.38%; in test [8], -0.237%; in test [9], 1.04%; in test [10], -7.59%; in [11], -25.1%.
Take `CC(CCN1CCn2nc(CNC(=O)N(C)C)cc2C1)c1ccccc1` (stereo not drawn): the Percent Effect in [1] was -0.0552%; in [2], 5.41%; in [3] it was -1.77%; in test [4] it was 16.6%; in test [5] it was 4.25%; in test [6], 8.1%. In addition, the Percent Effect in test [7] was 6.9%; in [8], 16.3%; in [9], 6.88%; in [10], 19.5%; in test [11] it was -3.46%.
`CCN1C[C@H]2CCN(C(=O)NC3CCCC3)CC[C@H]2S1(=O)=O`: the Percent Effect was 2.4% in test [1]; 14.7% in [2]; 2.73% in test [3]; -7.67% in [4]; -3.54% in [5]; -5.81% in test [6]. The Percent Effect was 15.5% in [7]; 2.2% in test [8]; 1.06% in test [9]; 5.13% in test [10]; -7.62% in test [11].
As for `Fc1cnc(N2CCn3cc(CNc4ccccn4)nc3C2)nc1`, the Percent Effect in [1] was 0.222%; in test [2], -2.67%; in test [3] it was 7.82%; in test [4] it was 16.2%; in [5] it was -0.193%; in test [6] it was -56.1%. Further, the Percent Effect in [7] was 3.76%; in test [8] it was 7.84%; in test [9] it was -1.04%; in test [10] it was -5%; in [11] it was -2.56%.
As for `O=C(Cn1cnc(NC(=O)CC2CCCC2)n1)NCc1ccccc1`, the Percent Effect in [1] was -6.6%; in test [2], 15.8%; in test [3], -2.47%; in test [4] it was 8.52%; in [5] it was 9.96%; in [6], -1.53%. Moreover, the Percent Effect in [7] was 2.84%; in [8] it was 11.9%; in test [9], 6.37%; in [10], 17.1%; in test [11], -12.2%.
